Source: PubChem BioAssay (NCATS)
Inconclusive results are not listed. Calls of active or inactive are those of the source. The call rests on the fitted dose curve; in most records, active means well fitted curve in the direction sought with a large enough effect; inconclusive means small, poorly fitted or top-dose-only effect, or another doubt; inactive means no such curve, though single readings can be large; an effect the other way counts as inactive or inconclusive.

Assays:
[1] = system: MCC-26; test: qHTS assay to identify novel small-molecules to repurpose for Merkel cell carcinoma treatment (AID 1296009); details: MCC and control cell lines, CellTiter-Glo viability, 72 h; series mostly up to 46 µM; further: nearly all actives have a fitted effect of over 60% in size
How it was run: (§1)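 Cell viability, measured as CellTiter-Glo luminescence, was normalized between DMSO and no-cell wells. The cells had been exposed to 8- or 11-point compound dilutions for 72 hr at 37 degree celsius.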

[2] = system: MKL-1; test: as above; details: MCC and control cell lines, CellTiter-Glo viability, 72 h; series mostly up to 46 µM
How it was run: as §1

[3] = system: MKL-2; test: as above; details: MCC and control cell lines, CellTiter-Glo viability, 72 h; series mostly up to 46 µM
How it was run: as §1

[4] = system: WaGa; test: as above; details: MCC and control cell lines, CellTiter-Glo viability, 72 h; series mostly up to 46 µM
How it was run: as §1

[5] = system: CASKI; test: Primary qHTS to identify gynecologic anti-cancer compounds using libraries of approved drugs and bioactive compounds (AID 1345084); details: Gynecologic cancer cell panel viability, ATPlite luminescence, 48 h; series mostly up to 57.5 µM; further: nearly all actives have a fitted effect of over 55% in size
How it was run: (§2)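 Five-concentration response, 48 h; readout is ATP-driven luciferase luminescence.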

[6] = system: Es-2; test: as above; details: Gynecologic cancer cell panel viability, ATPlite luminescence, 48 h; series mostly up to 57.5 µM
How it was run: as §2

[7] = system: Hek293T; test: as above; details: Gynecologic cancer cell panel viability, ATPlite luminescence, 48 h, control line for the selectivity index; series mostly up to 57.5 µM
How it was run: as §2

[8] = system: JEG-3; test: as above; details: Gynecologic cancer cell panel viability, ATPlite luminescence, 48 h; series mostly up to 57.5 µM
How it was run: as §2

[9] = system: OV90; test: as above; details: Gynecologic cancer cell panel viability, ATPlite luminescence, 48 h; series mostly up to 57.5 µM
How it was run: as §2

[10] = system: PA-1; test: as above; details: Gynecologic cancer cell panel viability, ATPlite luminescence, 48 h; series mostly up to 57.5 µM
How it was run: as §2

[11] = system: SKOV3; test: as above; details: Gynecologic cancer cell panel viability, ATPlite luminescence, 48 h; series mostly up to 57.5 µM
How it was run: as §2

[12] = system: Tov-21-G; test: as above; details: Gynecologic cancer cell panel viability, ATPlite luminescence, 48 h; series mostly up to 57.5 µM
How it was run: as §2

[13] = system: Tov112D; test: as above; details: Gynecologic cancer cell panel viability, ATPlite luminescence, 48 h; series mostly up to 57.5 µM
How it was run: as §2

[14] = system: UISO; test: qHTS assay to identify novel small-molecules to repurpose for Merkel cell carcinoma treatment (AID 1296009); details: MCC and control cell lines, CellTiter-Glo viability, 72 h; series mostly up to 46 µM; further: nearly all actives have a fitted effect of over 60% in size
How it was run: as §1

[15] = system: MCC-13; test: as above; details: MCC and control cell lines, CellTiter-Glo viability, 72 h; series mostly up to 46 µM
How it was run: as §1

[16] = system: C33A; test: Primary qHTS to identify gynecologic anti-cancer compounds using libraries of approved drugs and bioactive compounds (AID 1345084); details: Gynecologic cancer cell panel viability, ATPlite luminescence, 48 h; series mostly up to 57.5 µM; further: nearly all actives have a fitted effect of over 55% in size
How it was run: as §2

[17] = system: HeLa; test: as above; details: Gynecologic cancer cell panel viability, ATPlite luminescence, 48 h; series mostly up to 57.5 µM
How it was run: as §2

[18] = system: NIH3T3; test: qHTS assay to identify novel small-molecules to repurpose for Merkel cell carcinoma treatment (AID 1296009); details: MCC and control cell lines, CellTiter-Glo viability, 72 h; at 44.8 µM (top of the series) unless noted; further: nearly all actives have a fitted effect of over 60% in size
How it was run: as §1

Measured: Potency
Potency means the concentration at half of the fitted maximal effect.

CN1CCCN(C(=O)c2cccc(-c3ccc(C=C4C(=O)Nc5ccc(Cl)cc54)o3)c2)CC1
active: [2] 5.26 µM | [3] 16.6 µM | [4] 16.6 µM
inactive: [1]

CC1=C(C(=O)Nc2cc3cn[nH]c3cc2F)C(c2ccc(Cl)cc2F)N=C(c2ccnc(Cl)c2)N1 (centres undefined)
inactive: [1] | [5] | [6] | [7] | [8] | [9] | [10] | [11] | [12] | [13]
active: [3] 20.9 µM | [4] 10.5 µM

N#CC(=C(N)Sc1ccc(N)cc1)c1ccccc1C(F)(F)F
inactive: [1] | [2] | [3] | [14] | [4]

COc1ccc(S(=O)(=O)Nc2cccnc2Nc2ccc(O)cc2)cc1
active: [15] 3.72 µM | [16] 8.91 µM | [6] 2.24 µM | [17] 1.78 µM | [8] 2 µM | [10] 1 µM | [11] 6.31 µM | [13] 1.78 µM

CC(C)n1cnc2c(NCCc3ccc(O)cc3)nc(-c3csc4ccccc34)nc21
inactive: [15] | [4] | [16] | [5] | [6] | [17] | [7] | [8] | [9] | [10] | [12] | [13]

C#CCC(Cc1cnc2nc(N)nc(N)c2n1)c1ccc(C(=O)N[C@@H](CCC(=O)O)C(=O)O)cc1 (some centres undefined)
inactive: [1] | [3]
active: [4] 0.526 µM

C[N+](C)([O-])CCNc1ccc(NCC[N+](C)(C)[O-])c2c1C(=O)c1c(O)ccc(O)c1C2=O
inactive: [1]

Nc1ncn([C@@H]2O[C@H](CO)[C@@H](O)[C@@H]2O)c(=O)n1
inactive: [2] | [3]

CC[C@@]1([C@@H]2O[C@@H]([C@H]3O[C@@](O)(CO)[C@H](C)C[C@H]3C)C[C@H]2C)CC[C@H]([C@]2(C)CC[C@]3(C[C@H](O)[C@@H](C)[C@@H]([C@@H](C)[C@@H](OC)[C@H](C)C(=O)O)O3)O2)O1
active: [2] 0.512 µM | [3] 0.204 µM | [14] 0.512 µM | [4] 0.457 µM
inactive: [1]

Cn1c(Nc2ccc(C(F)(F)F)cc2)nc2cc(Oc3ccnc(-c4ncc(C(F)(F)F)[nH]4)c3)ccc21
active: [14] 3.72 µM | [4] 18.7 µM
inactive: [1]

COc1cc2ncnc(Nc3cccc(Br)c3)c2cc1OC
inactive: [1] | [2] | [4]

C=CCNC1=C2C[C@@H](C)C[C@H](OC)[C@@H](O)[C@@H](C)C=C(C)[C@H](OC(N)=O)[C@@H](OC)C=CC=C(C)C(=O)NC(=CC1=O)C2=O
active: [15] 3.72 µM | [14] 1.48 µM | [4] 1.66 µM

Nc1nc(=O)n([C@H]2C[C@H](O)[C@@H](CO)O2)cc1F
inactive: [1] | [3]
active: [14] 0.209 µM | [4] 0.0935 µM

CS[C@H]1SC[C@@H]2C(=O)N(C)[C@H](C(C)C)C(=O)OC[C@H](NC(=O)c3cnc4ccccc4n3)C(=O)N[C@H](C)C(=O)N(C)[C@@H]1C(=O)N(C)[C@H](C(C)C)C(=O)OC[C@H](NC(=O)c1cnc3ccccc3n1)C(=O)N[C@H](C)C(=O)N2C
inactive: [4]
active: [15] 0.0296 µM | [14] 0.0026 µM

C=CC[C@@H]1C=C(C)C[C@H](C)C[C@H](OC)[C@H]2O[C@@](O)(C(=O)C(=O)N3CCCC[C@H]3C(=O)O[C@H](C(C)=C[C@@H]3CC[C@H](O)[C@H](OC)C3)[C@@H](C)[C@@H](O)CC1=O)[C@@H](C)C[C@@H]2OC
inactive: [1] | [18]

CO[C@@H]1[C@@H](O)[C@H](O)[C@@H](n2c3c(Cl)cccc3c3c4c(c5c6cccc(Cl)c6[nH]c5c32)C(=O)NC4=O)O[C@@H]1CO
active: [1] 1.18 µM | [2] 0.332 µM | [3] 0.935 µM | [14] 0.264 µM | [4] 0.166 µM

N#Cc1ccc(COC[C@H]2O[C@@H](n3c(NCc4ccc(Cl)c(Cl)c4)nc4c(N)ncnc43)[C@@H](O)[C@@H]2O)cc1
inactive: [1]

C[C@@]12C(=O)OC(=O)[C@@]1(C)C1CCC2O1
active: [1] 6.62 µM | [3] 4.18 µM | [4] 2.96 µM

CC(C)N1[N]C(=C2C=c3cc(O)ccc3=N2)c2c(N)ncnc21
active: [1] 14.8 µM | [2] 10.5 µM | [14] 0.833 µM | [4] 5.9 µM

CC(C)(C)c1nc2c3cc[nH]c(=O)c3c3cc(F)ccc3c2[nH]1
inactive: [1] | [2] | [3] | [4]

Cc1ccc(-n2[nH]c(C)c(N=Nc3cccc(-c4cccc(C(=O)O)c4)c3O)c2=O)cc1C
active: [10] 1.58 µM
inactive: [15] | [16] | [5] | [17] | [8] | [9] | [11]

COc1cc(N2CCC(C(N)=O)CC2)ccc1Nc1nc(N)c(Cl)c(Nc2ccccc2S(=O)(=O)C(C)C)n1
active: [14] 5.9 µM | [4] 16.6 µM
inactive: [15]

N=c1ccn2c(n1)O[C@H]1[C@@H](O)[C@@H](CO)O[C@H]12
active: [14] 0.526 µM | [4] 2.09 µM
inactive: [1]

CCc1cnn2c(NCc3ccc[n+]([O-])c3)cc(N3CCCC[C@@H]3CCO)nc12
active: [1] 0.0833 µM | [3] 0.0418 µM | [14] 0.0935 µM

COc1cc2c(cc1O)CCC1C2CC[C@@]2(C)C1CC[C@@H]2O (some centres undefined)
inactive: [1]

CC(C)Oc1ccc(C(=O)N[C@H](CNC(=O)CN(C)C)Cc2ccc(-c3cn4cccc([C@H](C)O)c4n3)cc2)cc1Cl
inactive: [1] | [2] | [3]

Cc1cc(C(=O)NOCCO)c(Nc2ccc(I)cc2F)n(C)c1=O
inactive: [1] | [2] | [3] | [14] | [4]

CC(=O)NCC(=O)N1[C@H]2CC[C@H]1c1cc(Nc3ncc(C(F)(F)F)c(NC4CCC4)n3)ccc12
active: [1] 3.72 µM | [2] 0.209 µM | [3] 23.5 µM | [14] 7.43 µM | [4] 0.264 µM

O=C(O)c1ccc(Nc2ncc3c(n2)-c2ccc(Cl)cc2C(c2c(F)cccc2F)=NC3)cc1
inactive: [1] | [3] | [14] | [16] | [6] | [7] | [8] | [9] | [11] | [12]

CC(C)[C@H](CO)Nc1nc(Nc2cccc(Cl)c2)c2ncn(C(C)C)c2n1
inactive: [1]

C=Cc1c(C)c2cc3nc(cc4[nH]c(cc5nc(cc1[nH]2)C(C)=C5CCC(=O)O)c(CCC(=O)OC)c4C)[C@@]1(C)C3=CC=C(C(=O)OC)[C@H]1C(=O)OC
active: [1] 2.96 µM | [2] 0.0469 µM | [3] 0.0418 µM | [14] 0.469 µM

C[C@H](NCc1ccc(OCc2cccc(F)c2)cc1)C(N)=O
active: [1] 20.9 µM | [2] 10.5 µM | [14] 16.6 µM | [4] 18.7 µM

O=C(Nc1nnc(-c2ccco2)o1)c1cc(-c2ccccc2)nc2ccccc12
inactive: [1]

FC(F)c1nc2ccccc2n1-c1nc(N2CCOCC2)nc(N2CCOCC2)n1
active: [5] 2.24 µM | [6] 14.1 µM | [7] 2.24 µM | [10] 2 µM | [11] 2.82 µM
inactive: [15]

O=C(Nc1cccc(Nc2ncc(Br)c(NCCc3cnc[nH]3)n2)c1)N1CCCC1
active: [1] 11.8 µM | [3] 5.9 µM | [14] 16.6 µM | [4] 2.96 µM

CN(C)CCN1C(=O)c2cccc3cc(N)cc(c23)C1=O
inactive: [1]
active: [2] 14.8 µM | [3] 18.7 µM | [14] 7.43 µM | [4] 9.35 µM

Cc1ccc2nc(NCCN)c3ncc(C)n3c2c1
active: [3] 14.8 µM | [14] 20.9 µM

O=C(NC1CC1)c1cccc(-c2ccc3c(NC(=O)C4CC4)n[nH]c3c2)c1
inactive: [3]

N#Cc1c(NC(=O)c2cccc3ccccc23)sc2c1CCCC2
active: [14] 1.05 µM

Cn1cnc2c(F)c(Nc3ccc(Br)cc3F)c(C(=O)NOCCO)cc21
inactive: [2] | [3] | [14] | [4] | [16] | [5] | [17] | [7] | [8] | [11] | [13]
active: [9] 0.224 µM

CC(=O)O[C@@]12CO[C@H]1C[C@H](O)[C@@]1(C)C(=O)[C@H](O)C3=C(C)[C@@H](OC(=O)C(O)[C@@H](NC(=O)OC(C)(C)C)c4ccccc4)C[C@@](O)([C@@H](OC(=O)c4ccccc4)[C@@H]21)C3(C)C (some centres undefined)
inactive: [2] | [3] | [14] | [4]

NC(=NCCCCCCN=C(N)N=C(N)Nc1ccc(Cl)cc1)N=C(N)Nc1ccc(Cl)cc1
active: [3] 11.8 µM

C=C1C(=CC=C2CCC[C@]3(C)[C@@H]([C@H](C)CCCC(C)(C)O)CC[C@@H]23)C[C@@H](O)C[C@@H]1O
active: [2] 16.6 µM | [3] 6.62 µM | [4] 1.48 µM

FC(F)(F)c1ccc(Nc2nc3ccc(Oc4ccnc(-c5ncc(C(F)(F)F)[nH]5)c4)cc3[nH]2)cc1
inactive: [16] | [5] | [6] | [17] | [7] | [8] | [13]
